# From paper PMC7862700, “An all-to-all approach to the identification of sequence-specific readers for epigenetic DNA modifications on cytosine”
# What was measured:
# Test in all cases: DAPPL (digital affinity profiling via proximity ligation, sequencing); 10 mM Tris-HCl pH 7.5, 50 mM NaCl, 1 mM DTT, 4% glycerol, room temperature, 30 min; GST-TFs on glutathione beads, 16-mer random dsDNA library, 0.1% formaldehyde crosslink after washing; high values mean tight binding
# Conditions in all cases: protein: recombinant; tags: N-terminal GST; dsDNA, one strand shown
# ERG = target: T1, ERG (Homo sapiens, UniProt P11308 1-479)
# T1 sequence: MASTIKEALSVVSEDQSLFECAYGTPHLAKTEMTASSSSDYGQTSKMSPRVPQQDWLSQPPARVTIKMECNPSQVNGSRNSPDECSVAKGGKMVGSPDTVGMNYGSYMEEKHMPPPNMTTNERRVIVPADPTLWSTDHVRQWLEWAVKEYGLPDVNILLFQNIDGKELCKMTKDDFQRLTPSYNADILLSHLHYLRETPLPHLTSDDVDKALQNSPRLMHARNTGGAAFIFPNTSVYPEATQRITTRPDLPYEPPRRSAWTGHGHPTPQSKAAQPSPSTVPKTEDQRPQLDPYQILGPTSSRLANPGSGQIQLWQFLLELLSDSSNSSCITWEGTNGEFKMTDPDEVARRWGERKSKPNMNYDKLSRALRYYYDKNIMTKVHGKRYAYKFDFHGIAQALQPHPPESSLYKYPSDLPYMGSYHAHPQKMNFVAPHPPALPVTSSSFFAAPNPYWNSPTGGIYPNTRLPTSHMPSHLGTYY
# Method in brief: (§1)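 GST fusions of human transcription factors were expressed in yeast and captured with glutathione beads. Once given DNA barcodes and pooled alongside a tag-only sample, they were incubated for 30 min at room temperature with 200 nmole of a random double-stranded 16-mer DNA library in Tris/NaCl/DTT/glycerol buffer, then washed, crosslinked (0.1% formaldehyde), proximity-ligated, PCR-amplified and sequenced on an Illumina NextSeq500. The binding signal of each hexamer is its read frequency for a factor divided by its frequency for the tag-only sample.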
# ELF1 = ELF1 (Homo sapiens, UniProt P32519 1-619)
# Method in brief: as §1
# EHF = target: T2, EHF (Homo sapiens, UniProt Q9NZC4 1-300)
# T2 sequence: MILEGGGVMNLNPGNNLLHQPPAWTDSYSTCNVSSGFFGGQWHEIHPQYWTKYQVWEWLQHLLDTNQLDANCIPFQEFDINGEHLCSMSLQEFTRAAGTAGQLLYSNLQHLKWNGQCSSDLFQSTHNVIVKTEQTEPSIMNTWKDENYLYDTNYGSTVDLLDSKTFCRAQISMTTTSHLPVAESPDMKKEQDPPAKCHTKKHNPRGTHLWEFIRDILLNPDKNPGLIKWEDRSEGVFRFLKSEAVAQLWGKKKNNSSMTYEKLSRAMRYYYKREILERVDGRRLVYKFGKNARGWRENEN
# Method in brief: as §1
# SPIB = SPIB (Homo sapiens, UniProt Q01892 1-262)
# Method in brief: as §1
# FEV = target: T3, FEV (Homo sapiens, UniProt Q99581 1-238)
# T3 sequence: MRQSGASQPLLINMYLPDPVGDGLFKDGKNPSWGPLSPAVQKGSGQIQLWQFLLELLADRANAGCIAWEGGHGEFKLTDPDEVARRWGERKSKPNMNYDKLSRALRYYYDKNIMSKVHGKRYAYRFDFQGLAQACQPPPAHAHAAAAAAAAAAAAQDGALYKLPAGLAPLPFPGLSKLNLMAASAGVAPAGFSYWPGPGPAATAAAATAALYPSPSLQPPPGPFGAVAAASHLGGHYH
# Method in brief: as §1
# ETV5 = ETV5 (Homo sapiens, UniProt P41161 1-510)
# Method in brief: as §1
# ELK4 = target: T4, ELK4 (Homo sapiens, UniProt P28324-2 1-405)
# T4 sequence: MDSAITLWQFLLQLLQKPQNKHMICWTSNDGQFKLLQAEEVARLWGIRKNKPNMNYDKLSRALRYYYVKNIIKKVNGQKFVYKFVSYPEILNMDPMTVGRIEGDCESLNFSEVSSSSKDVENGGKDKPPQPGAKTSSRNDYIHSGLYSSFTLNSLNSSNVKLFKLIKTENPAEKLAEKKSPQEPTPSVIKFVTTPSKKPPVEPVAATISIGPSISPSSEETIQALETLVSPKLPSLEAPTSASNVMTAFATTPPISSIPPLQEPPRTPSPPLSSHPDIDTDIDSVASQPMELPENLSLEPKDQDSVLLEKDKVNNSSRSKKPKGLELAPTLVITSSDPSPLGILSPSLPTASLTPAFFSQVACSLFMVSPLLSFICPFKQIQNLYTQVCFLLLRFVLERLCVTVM
# Method in brief: as §1
# ELF3 = target: T5, ELF3 (Homo sapiens, UniProt P78545 1-371)
# T5 sequence: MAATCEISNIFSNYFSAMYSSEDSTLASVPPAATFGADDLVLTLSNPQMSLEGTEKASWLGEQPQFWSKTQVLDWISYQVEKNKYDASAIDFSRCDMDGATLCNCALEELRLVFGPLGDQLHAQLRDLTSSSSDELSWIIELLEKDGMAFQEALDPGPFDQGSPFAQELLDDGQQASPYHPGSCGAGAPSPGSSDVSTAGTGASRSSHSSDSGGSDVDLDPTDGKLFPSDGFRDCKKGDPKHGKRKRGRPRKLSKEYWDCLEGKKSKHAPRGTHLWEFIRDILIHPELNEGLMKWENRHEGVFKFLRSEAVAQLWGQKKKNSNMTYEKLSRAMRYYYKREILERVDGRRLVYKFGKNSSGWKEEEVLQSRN
# Method in brief: as §1
# ERF = target: T6, ERF (Homo sapiens, UniProt P50548 1-548)
# T6 sequence: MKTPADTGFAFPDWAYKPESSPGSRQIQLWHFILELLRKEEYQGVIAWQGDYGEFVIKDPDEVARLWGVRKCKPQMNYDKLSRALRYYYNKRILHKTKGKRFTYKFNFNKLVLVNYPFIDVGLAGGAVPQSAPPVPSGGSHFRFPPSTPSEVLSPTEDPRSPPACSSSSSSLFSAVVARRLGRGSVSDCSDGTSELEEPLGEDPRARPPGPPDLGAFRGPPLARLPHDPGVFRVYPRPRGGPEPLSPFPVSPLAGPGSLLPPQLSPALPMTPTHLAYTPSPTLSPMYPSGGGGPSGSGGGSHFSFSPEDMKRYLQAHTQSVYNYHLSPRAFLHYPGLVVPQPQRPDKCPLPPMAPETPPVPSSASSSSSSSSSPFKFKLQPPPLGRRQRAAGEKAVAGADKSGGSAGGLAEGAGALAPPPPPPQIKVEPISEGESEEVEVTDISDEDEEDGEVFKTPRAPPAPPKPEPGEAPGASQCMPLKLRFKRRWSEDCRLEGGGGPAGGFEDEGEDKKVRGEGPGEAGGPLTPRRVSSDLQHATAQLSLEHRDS
# Method in brief: as §1
# ETV3L = target: T7, ETV3L (Homo sapiens, UniProt Q6ZN32 1-361)
# T7 sequence: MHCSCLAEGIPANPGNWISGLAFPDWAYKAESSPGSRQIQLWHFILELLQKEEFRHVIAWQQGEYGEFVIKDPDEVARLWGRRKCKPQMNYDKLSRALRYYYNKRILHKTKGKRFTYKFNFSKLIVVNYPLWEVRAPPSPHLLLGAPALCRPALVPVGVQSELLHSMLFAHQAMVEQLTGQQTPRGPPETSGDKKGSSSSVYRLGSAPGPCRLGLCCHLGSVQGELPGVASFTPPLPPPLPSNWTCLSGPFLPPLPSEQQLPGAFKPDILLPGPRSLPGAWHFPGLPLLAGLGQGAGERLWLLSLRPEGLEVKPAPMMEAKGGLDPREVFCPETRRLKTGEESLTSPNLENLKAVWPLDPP
# Method in brief: as §1
# ETS2 = target: T8, ETS2 (Homo sapiens, UniProt P15036 1-469)
# T8 sequence: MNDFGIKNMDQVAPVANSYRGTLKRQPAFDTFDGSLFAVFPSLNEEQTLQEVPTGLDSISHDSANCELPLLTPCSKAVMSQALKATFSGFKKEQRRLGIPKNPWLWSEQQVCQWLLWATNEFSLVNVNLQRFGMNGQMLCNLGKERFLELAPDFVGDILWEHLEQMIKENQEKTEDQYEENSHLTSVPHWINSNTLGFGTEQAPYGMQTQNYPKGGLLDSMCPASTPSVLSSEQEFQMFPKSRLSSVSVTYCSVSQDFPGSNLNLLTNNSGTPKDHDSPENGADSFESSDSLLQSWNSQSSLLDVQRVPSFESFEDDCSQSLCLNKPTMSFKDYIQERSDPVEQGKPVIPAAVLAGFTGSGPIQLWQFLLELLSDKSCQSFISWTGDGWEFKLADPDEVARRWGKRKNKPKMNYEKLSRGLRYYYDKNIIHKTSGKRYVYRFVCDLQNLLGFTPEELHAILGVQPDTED
# Method in brief: as §1
# SPDEF = target: T9, SPDEF (Homo sapiens, UniProt O95238 1-335)
# T9 sequence: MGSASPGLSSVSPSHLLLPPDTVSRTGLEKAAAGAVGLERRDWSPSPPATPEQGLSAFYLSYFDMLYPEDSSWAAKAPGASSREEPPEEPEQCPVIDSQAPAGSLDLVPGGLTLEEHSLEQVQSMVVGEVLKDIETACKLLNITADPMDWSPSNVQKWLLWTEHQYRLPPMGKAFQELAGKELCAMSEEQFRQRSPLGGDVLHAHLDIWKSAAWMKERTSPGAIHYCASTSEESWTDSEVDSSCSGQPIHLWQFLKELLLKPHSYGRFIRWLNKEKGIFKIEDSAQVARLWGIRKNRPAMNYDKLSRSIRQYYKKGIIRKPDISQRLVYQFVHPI
# Method in brief: as §1
# ETV7 = target: T10, ETV7 (Homo sapiens, UniProt Q9Y603 1-341)
# T10 sequence: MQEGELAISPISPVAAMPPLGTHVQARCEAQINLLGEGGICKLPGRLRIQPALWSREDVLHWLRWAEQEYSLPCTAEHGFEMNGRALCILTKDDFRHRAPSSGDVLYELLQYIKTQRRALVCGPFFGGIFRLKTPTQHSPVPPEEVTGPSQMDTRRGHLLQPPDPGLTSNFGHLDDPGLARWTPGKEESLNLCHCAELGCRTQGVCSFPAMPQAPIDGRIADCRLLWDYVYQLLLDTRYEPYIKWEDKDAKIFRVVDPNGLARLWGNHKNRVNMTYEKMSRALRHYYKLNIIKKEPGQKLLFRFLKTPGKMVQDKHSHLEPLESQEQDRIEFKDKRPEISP
# Method in brief: as §1
# ETV3 = target: T11, ETV3 (Homo sapiens, UniProt P41162-2 1-143)
# T11 sequence: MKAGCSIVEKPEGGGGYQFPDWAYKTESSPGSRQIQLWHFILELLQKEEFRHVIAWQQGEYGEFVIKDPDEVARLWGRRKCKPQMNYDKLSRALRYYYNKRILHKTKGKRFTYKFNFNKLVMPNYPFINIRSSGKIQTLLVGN
# Method in brief: as §1
# ETV6 = ETV6 (Homo sapiens, UniProt P41212 1-452)
# Method in brief: as §1
# Sequence of SPIB (Q01892 whole entry): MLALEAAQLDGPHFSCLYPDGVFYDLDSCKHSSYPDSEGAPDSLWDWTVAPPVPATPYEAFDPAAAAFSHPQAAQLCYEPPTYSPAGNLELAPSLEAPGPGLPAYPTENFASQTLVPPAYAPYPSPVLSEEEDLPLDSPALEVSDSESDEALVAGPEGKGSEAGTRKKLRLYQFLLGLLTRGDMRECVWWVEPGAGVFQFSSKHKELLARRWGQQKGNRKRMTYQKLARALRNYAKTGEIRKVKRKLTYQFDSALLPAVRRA
# Sequence of ETV6 (P41212 whole entry): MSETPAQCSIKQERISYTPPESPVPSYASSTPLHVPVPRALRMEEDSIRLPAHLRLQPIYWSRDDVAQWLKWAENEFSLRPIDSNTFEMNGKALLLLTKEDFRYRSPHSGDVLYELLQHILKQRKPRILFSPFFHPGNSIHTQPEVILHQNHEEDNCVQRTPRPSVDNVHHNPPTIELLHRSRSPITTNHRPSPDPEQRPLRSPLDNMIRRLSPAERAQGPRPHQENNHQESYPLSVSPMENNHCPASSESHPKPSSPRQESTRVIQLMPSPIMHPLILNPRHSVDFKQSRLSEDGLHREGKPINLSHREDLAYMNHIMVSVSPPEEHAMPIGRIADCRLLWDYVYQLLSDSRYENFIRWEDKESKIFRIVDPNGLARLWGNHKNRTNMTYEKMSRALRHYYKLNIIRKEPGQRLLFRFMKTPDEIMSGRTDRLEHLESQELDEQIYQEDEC
# Sequence of ELF1 (P32519 whole entry): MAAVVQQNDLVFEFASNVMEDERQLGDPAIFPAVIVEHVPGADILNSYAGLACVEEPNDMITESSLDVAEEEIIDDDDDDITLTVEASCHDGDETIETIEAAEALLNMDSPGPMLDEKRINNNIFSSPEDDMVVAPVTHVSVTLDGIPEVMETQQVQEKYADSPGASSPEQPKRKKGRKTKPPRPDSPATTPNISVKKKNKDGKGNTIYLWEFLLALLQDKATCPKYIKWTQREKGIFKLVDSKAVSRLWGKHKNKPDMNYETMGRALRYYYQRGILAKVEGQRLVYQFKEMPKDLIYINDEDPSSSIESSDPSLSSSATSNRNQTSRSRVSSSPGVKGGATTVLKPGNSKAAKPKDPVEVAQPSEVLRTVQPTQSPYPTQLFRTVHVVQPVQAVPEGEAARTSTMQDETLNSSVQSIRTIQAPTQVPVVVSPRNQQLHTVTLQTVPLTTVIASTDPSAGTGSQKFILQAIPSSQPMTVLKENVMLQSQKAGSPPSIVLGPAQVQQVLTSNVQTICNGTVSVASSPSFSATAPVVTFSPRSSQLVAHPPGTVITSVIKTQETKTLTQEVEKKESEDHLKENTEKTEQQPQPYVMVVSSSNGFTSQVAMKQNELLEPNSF
# Sequence of ETV5 (P41161 whole entry): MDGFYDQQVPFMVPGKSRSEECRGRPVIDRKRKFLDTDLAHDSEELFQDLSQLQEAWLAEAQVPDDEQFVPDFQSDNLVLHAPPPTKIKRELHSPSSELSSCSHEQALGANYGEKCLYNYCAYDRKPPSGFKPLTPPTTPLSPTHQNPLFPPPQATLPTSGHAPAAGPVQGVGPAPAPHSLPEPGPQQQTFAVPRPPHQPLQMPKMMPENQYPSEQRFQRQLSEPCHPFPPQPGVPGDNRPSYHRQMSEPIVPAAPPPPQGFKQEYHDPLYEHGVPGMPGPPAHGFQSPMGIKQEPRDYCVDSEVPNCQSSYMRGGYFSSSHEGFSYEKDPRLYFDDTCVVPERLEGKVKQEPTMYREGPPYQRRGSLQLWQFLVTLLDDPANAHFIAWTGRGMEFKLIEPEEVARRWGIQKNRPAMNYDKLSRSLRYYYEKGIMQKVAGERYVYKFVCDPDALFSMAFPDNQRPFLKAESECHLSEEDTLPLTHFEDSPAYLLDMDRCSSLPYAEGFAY
sequence,measurement,setting,value
TGGCTG,binding signal,ERG,"1.04 fold enrichment (6-mer frequency, TF over GST control)"
same,binding signal,ELF1,"1.06 fold enrichment (6-mer frequency, TF over GST control)"
same,binding signal,EHF,"1.23 fold enrichment (6-mer frequency, TF over GST control)"
same,binding signal,SPIB,"1.01 fold enrichment (6-mer frequency, TF over GST control)"
same,binding signal,FEV,"1.04 fold enrichment (6-mer frequency, TF over GST control)"
same,binding signal,ETV5,"1.08 fold enrichment (6-mer frequency, TF over GST control)"
same,binding signal,ELK4,"1.24 fold enrichment (6-mer frequency, TF over GST control)"
same,binding signal,ELF3,"1 fold enrichment (6-mer frequency, TF over GST control)"
same,binding signal,ERF,"1.17 fold enrichment (6-mer frequency, TF over GST control)"
same,binding signal,ETV3L,"1.09 fold enrichment (6-mer frequency, TF over GST control)"
same,binding signal,ETS2,"1.05 fold enrichment (6-mer frequency, TF over GST control)"
same,binding signal,SPDEF,"1.01 fold enrichment (6-mer frequency, TF over GST control)"
same,binding signal,ETV7,"1.07 fold enrichment (6-mer frequency, TF over GST control)"
same,binding signal,ETV3,"1 fold enrichment (6-mer frequency, TF over GST control)"
same,binding signal,ETV6,"1.02 fold enrichment (6-mer frequency, TF over GST control)"
